Test results taken from PubChem BioAssay (EPA / NIEHS).
Calls of active or inactive are those of the source. Rule for the calls: active = hit-call score of the fitted dose curve at least 0.9, where 1 is the maximum; inactive = score below 0.9.

Read-out: Cytochrome P450 7A1 (Homo sapiens) (UniProt P22680)
Assay: LTEA_HepaRG_CYP7A1: Life Technologies and Expression Analysis (LTEA) Assay for Cytochrome P450 7A1 (CYP7A1) using HepaRG (AID 2283496)
Settings: mRNA level, 48 h; actives raise or lower the signal
Method in brief: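 Using 0.5% DMSO as vehicle and baseline, chemicals were tested in duplicate over an 8-point range from 100 uM on HepaRG cells for 48 h; qRT-PCR signals were normalised to ACTB, GAPDH and POLR2A.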

outcome, inactive:
O=C(O)CN(CC(=O)O)CC(=O)O
CC(C)c1cccc(C(C)C)c1NC(=O)NS(=O)(=O)c1cc(C(C)(C)O)co1
Oc1ccc(O)cc1
O=C(O)c1[nH]n(-c2ccc(S(=O)(=O)O)cc2)c(=O)c1N=Nc1ccc(S(=O)(=O)O)cc1
CCCCCCCCCC[N+](C)(C)[O-]
CSc1ccc(Oc2ccc(S(N)(=O)=O)cc2CN(C)C)cc1C
CCCCOC(=O)CCCCC(=O)OCCCC
CN(C)C(=O)NC1(c2ccccc2)CCN(CC[C@@]2(c3ccc(F)c(F)c3)CN(C(=O)c3ccccc3)CCO2)CC1
CCCCCCC(C=O)=Cc1ccccc1
OCC(O)CO
O=C(O)CC(O)(CC(=O)O)C(=O)O
O=Cc1ccccc1C=O
CC1(C)C(=O)NC(=O)N1CO

AC50, active:
CCc1cc(C2=C(C(=O)O)N(c3ccccc3C(F)(F)F)S(=O)(=O)c3ccccc32)cc2c1OCO2 72.2 µM
CN(C)CCCN1c2ccccc2Sc2ccc(Cl)cc21 81.3 µM
COc1ccc(C(=O)Nc2nc3ccccc3c(NCc3ccccc3)c2C#N)cc1 17.8 µM
Cc1cc(SC2=C(O)C[C@@](CCc3ccc(N)cc3)(C(C)C)OC2=O)c(C(C)(C)C)cc1CO 16.1 µM
CCCCc1nc2cccnc2n1Cc1ccc(-c2ccccc2-c2nnn[nH]2)cc1 26.6 µM

Read-out: Glutathione S-Transferase (GSTA2), GSTA2 (gene 2939)
Assay: LTEA_HepaRG_GSTA2: Life Technologies and Expression Analysis (LTEA) Assay for Glutathione S-Transferase (GSTA2) using HepaRG (AID 2283497)
Settings: mRNA level, 48 h; actives raise or lower the signal
Method in brief: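 GSTA2 transcript levels came from Fluidigm TaqMan qRT-PCR normalized to three housekeeping genes, fitted in both directions against DMSO. HepaRG cultures received chemicals for 48 h in serum-free induction medium (0.5% DMSO), 8 half-log concentrations up to 100 uM, duplicate.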

outcome, inactive:
COC(=O)CCCC(=O)OC
O=C(O)CN(CC(=O)O)CC(=O)O
CC(C)c1cccc(C(C)C)c1NC(=O)NS(=O)(=O)c1cc(C(C)(C)O)co1
Oc1ccc(O)cc1
NC=O
CC(=O)S[C@H](C(=O)N[C@H]1Cc2ccccc2[C@H]2CCC[C@@H](C(=O)O)N2C1=O)C(C)C
CC(=O)CC(c1ccccc1)c1c(O)c2ccccc2oc1=O (stereo not drawn)
NCCOCCOCCN
O=C(O)c1[nH]n(-c2ccc(S(=O)(=O)O)cc2)c(=O)c1N=Nc1ccc(S(=O)(=O)O)cc1
CCCCCCCCCC[N+](C)(C)[O-]
CSc1ccc(Oc2ccc(S(N)(=O)=O)cc2CN(C)C)cc1C
CCCCOC(=O)CCCCC(=O)OCCCC
CN(C)C(=O)NC1(c2ccccc2)CCN(CC[C@@]2(c3ccc(F)c(F)c3)CN(C(=O)c3ccccc3)CCO2)CC1
Cc1cc(Cc2ccc(N)c(C)c2)ccc1N
Cc1cc(SC2=C(O)C[C@@](CCc3ccc(N)cc3)(C(C)C)OC2=O)c(C(C)(C)C)cc1CO
CCCCCCC(C=O)=Cc1ccccc1
O=C1O[C@H]([C@H](O)CO)C(O)=C1O
CCC(C)N(C)C(=O)c1cc2ccccc2c(-c2ccccc2Cl)n1 (stereo not drawn)
OCC(O)CO
CCCCc1nc2cccnc2n1Cc1ccc(-c2ccccc2-c2nnn[nH]2)cc1
O=C(O)CC(O)(CC(=O)O)C(=O)O
O=Cc1ccccc1C=O
CC1(C)C(=O)NC(=O)N1CO
CCCC[C@H]1CN(CC2CCOCC2)C(=O)OC12CCN(C1(C)CCN(C(=O)c3c(C)ncnc3C)CC1)CC2
C#CC(O)C(CC)CCCC (stereo not drawn)
Cc1ccc(C(C)(C)C)c(O)c1

AC50, active:
CCc1nc(N)nc(N)c1-c1ccc(Cl)cc1 41.8 µM
CCc1cc(C2=C(C(=O)O)N(c3ccccc3C(F)(F)F)S(=O)(=O)c3ccccc32)cc2c1OCO2 78.8 µM
CN(C)CCCN1c2ccccc2Sc2ccc(Cl)cc21 86.4 µM
COc1ccc(C(=O)Nc2nc3ccccc3c(NCc3ccccc3)c2C#N)cc1 20.5 µM
